Source: PubChem BioAssay
Sampled rows, rich in hits. Any-hit rate of the full collection: about 2.3%.
CHRM1 antagonist = antagonists of human M1 muscarinic receptor. P11229. CHO-K1 hM1, Fluo-8 calcium fluorescence, ACh EC80 antagonist. inhibition, % at 3 µM. 1.3% of 360,000 active;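 active means percent inhibition above its own plate's cutoff, namely the mean of that plate's compound wells plus 3 SD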;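 further: peak over basal fluorescence ratio during 140 s after agonist addition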
Target sequence (P11229 whole entry, looked up): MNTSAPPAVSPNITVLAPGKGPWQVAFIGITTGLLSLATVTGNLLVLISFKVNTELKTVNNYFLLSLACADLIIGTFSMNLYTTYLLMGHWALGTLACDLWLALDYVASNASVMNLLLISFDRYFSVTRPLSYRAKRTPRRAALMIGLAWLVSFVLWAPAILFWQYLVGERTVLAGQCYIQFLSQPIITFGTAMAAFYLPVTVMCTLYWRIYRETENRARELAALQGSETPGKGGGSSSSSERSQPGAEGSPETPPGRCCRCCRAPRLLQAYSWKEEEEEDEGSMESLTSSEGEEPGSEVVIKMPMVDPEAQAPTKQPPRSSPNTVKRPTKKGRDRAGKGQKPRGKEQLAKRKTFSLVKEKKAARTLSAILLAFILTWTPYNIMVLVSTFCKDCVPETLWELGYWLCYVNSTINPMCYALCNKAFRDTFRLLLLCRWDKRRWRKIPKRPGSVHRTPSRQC
CHRM1 agonist = activates human CHRM1 receptor | P11229 | CHO-K1 hM1, Fluo-8 calcium fluorescence, agonist mode; 0% DMSO, 100% acetylcholine EC100 | activation, % at 3 µM | 0.33% of 360,000 active | AID 588814;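 active means activation above the run's mean compound activation plus 3 SD, cut at about 16% in these data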;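 further: peak over basal fluorescence ratio within a 140 s kinetic read after compound addition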
CHO-K1 Ca antag = M1 antagonist counterscreen hit in parental CHO-K1 cells | 0.6% of 360,000 active | inhibition, % at 3 µM | ATP-induced calcium, Fluo-8 fluorescence;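 active means inhibition above a per-plate cutoff, the plate's mean sample inhibition plus 3 SD, cut at about 24% in these data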
CHO-K1 Ca ag = counter-screen for M1 agonists: effect in parental CHO-K1 cells. 0.48% of 360,000 active. Fluo-8 calcium fluorescence; scaled to maximal ATP response, vehicle zero. activation, % at 3 µM. AID 602248; in the data active means activation above about 15%;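 further: untransfected CHO-K1 host cells lacking M1 receptor as counterscreen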
M1 PAM = human CHRM1 positive allosteric modulation. CHO-K1 hM1, Fluo-8 calcium fluorescence, ACh EC20; 0% = ACh EC20, 100% = maximal ACh. P11229. 0.088% of 360,000 active. AID 588819. activation, % at 3 µM; in the data active means activation above about 19%, passing the limit was not always enough
CHO-K1 Ca PAM = counter-screen for M1 PAMs: effect in parental CHO-K1 cells. 0.02% of 360,000 active. AID 602247. ATP EC20, Fluo-8 calcium fluorescence; 0% at ATP EC20, 100% at ATP max. activation, % at 3 µM;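 active means activation above the run cutoff, the mean activation of all test compounds plus 3 SD, cut at about 40% in these data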;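 further: peak over basal fluorescence ratio in a 140 s read after ATP addition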
Large screens that a line does not name were inactive.

COC(=O)[C@H](CCSC)NC(=O)NCCC1=CCCCC1	none
CCOc1ccc2oc(-c3ccccc3)c(C(=O)N3CCN(CCO)CC3)c2c1	none
Cc1cc(S(=O)(=O)N2CCCC(C(=O)Nc3ccc(C(=O)O)cc3)C2)ccc1Cl (stereo not given)	none
O=C(c1ccco1)N1CCN(C(c2ccccc2Cl)c2nnnn2Cc2cccs2)CC1 (stereo not given)	none
CSc1ccc(CN2CCN(Cc3ccc([N+](=O)[O-])cc3)CC2)cc1	CHRM1 antagonist 41
Clc1ccc(SCCCN2CCCCC2)cc1	CHRM1 antagonist 33
Cc1cc(C)nc(NC(=NCCc2c[nH]c3ccccc23)NC(=O)Nc2ccc(Cl)c(Cl)c2)n1	none
CN1CCN(C=Nc2nc3ccccc3nc2N2CCCC2)CC1	CHRM1 antagonist 34
CC(=O)c1cccc(OCc2cc(C(=O)N(C)Cc3cnccn3)no2)c1	none
COc1cc(C(C)=O)ccc1OCCCN1CCC(Cc2ccccc2)CC1	CHRM1 antagonist 44
O=C(COc1ccc(Cl)cc1Br)NC(=O)NC1CCCC1	CHRM1 antagonist 31.1
S=C(NCCc1ccccn1)Nc1ccccc1Cl	CHO-K1 Ca antag 27
CSc1nc(C)c(C(=O)C[n+]2ccccc2)cc1C#N	CHRM1 antagonist 27.5
COc1ccc(CN(C)C(=O)c2cc(-c3ccccc3)nc3ccc(C)cc23)c(OC)c1	CHRM1 antagonist 37.2
O=C(O)c1cccc(NC(=O)c2cccc(S(=O)(=O)N3CCc4ccccc43)c2)c1	none
O=C(c1ccco1)N1CCN(C/C=C/c2ccccc2)CC1	none
CCOC(=O)[C@]12CCC=C1N(Cc1cccc3ccccc13)C(=O)[C@H](CC(=O)N1CCSCC1)C2	none (no result: CHRM1 antagonist, CHRM1 agonist, M1 PAM)
CC/C(=N\NC(=O)CSc1ncccn1)c1ccc2c(c1)OCCO2	CHO-K1 Ca antag 26
O=C(CN1C(=O)COc2ccccc21)NCCN1CCOCC1	none
CC(=O)Nc1ccc(C(=O)COC(=O)c2cc(C)oc2C)c(F)c1	none
CCOC(=O)c1c(NC(C)=O)sc2c1CCC(C=NCCCN(CC)CC)=C2Sc1ccccc1	none
